Hit rate of the full screen: of about 580,000 compounds, about 6,100 (1.1%) were called active. Another 15% or so got no clear call; they are omitted. The call rests on the fitted dose curve; in most records, active means well fitted inhibition curve with a large enough effect; inconclusive means small, poorly fitted or top-dose-only effect, or another doubt; inactive means no such curve, though single readings can be large or run the other way. The sample as a whole holds a higher share of actives than the screen did.
Target: Polyunsaturated fatty acid lipoxygenase ALOX12 (Homo sapiens) (UniProt P18054)
Test: Primary qHTS assay for inhibitors of human arachidonate 12S-lipoxygenase (ALOX12): Round 2
Settings: purified 12hLO, xylenol orange hydroperoxide absorbance; series mostly up to 108 µM; activity change, negative = inhibition: at the top concentration
How it was run: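 Purified human 12hLO (150 nM final) in 25 mM Hepes, 0.01% Triton X-100, pH 7.0 was preincubated 15 min at room temperature with compound. Then 40 uM arachidonic acid was added, 30 min. Hydroperoxide was read by Fe-XO absorbance ratio 573/405 nm.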
On the % scale 0 is the no-effect control and ±100 the full control effect; potency means the concentration at half of the fitted maximal effect.

Chain of Polyunsaturated fatty acid lipoxygenase ALOX12 (Homo sapiens) (P18054 whole entry, looked up): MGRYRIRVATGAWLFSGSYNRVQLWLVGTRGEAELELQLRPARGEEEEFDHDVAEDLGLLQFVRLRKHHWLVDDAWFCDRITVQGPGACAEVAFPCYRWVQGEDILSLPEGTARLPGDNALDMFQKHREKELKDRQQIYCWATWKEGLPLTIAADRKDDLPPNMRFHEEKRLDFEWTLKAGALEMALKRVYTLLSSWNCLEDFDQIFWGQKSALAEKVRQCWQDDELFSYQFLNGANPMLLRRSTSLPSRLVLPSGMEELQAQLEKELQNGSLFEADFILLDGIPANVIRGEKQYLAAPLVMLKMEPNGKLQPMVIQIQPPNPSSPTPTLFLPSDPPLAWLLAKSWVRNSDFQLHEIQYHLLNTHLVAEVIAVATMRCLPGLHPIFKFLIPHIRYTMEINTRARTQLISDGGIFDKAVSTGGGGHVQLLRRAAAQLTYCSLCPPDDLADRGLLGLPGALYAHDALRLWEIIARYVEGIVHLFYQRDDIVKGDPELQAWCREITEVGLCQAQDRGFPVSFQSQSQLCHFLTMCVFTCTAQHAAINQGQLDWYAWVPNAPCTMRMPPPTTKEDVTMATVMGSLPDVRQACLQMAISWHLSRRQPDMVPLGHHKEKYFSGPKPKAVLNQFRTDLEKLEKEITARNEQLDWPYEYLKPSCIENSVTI

Row | Compound | activity change, negative = inhibition | Potency
1 | Cc1ccc(C)c(/C=C/c2nc3ccccc3s2)c1 | -17% (inactive) | 
2 | Cc1[nH]c2ccccc2c1C=O | 8.16% (inactive) | 
3 | Cc1ccc(CN2CCN(c3nc4ccccc4o3)CC2CCO)cc1 (configuration not stated) | 15.7% (inactive) | 
4 | CCNC(=O)O[C@@H]1CO[C@H]2[C@@H]1OC[C@@H]2NC(=S)Nc1cccc2ccccc12 |  | 56.2 µM (active)
5 | O=C(O)C(c1ccccc1)N1C(=O)/C(=C\c2ccc(-c3cccc(Cl)c3)o2)SC1=S (configuration not stated) |  | 2 µM (active)
6 | COc1ccc2c(C)c(-c3cccc4ccccc34)c(=O)oc2c1 | -4.87% (inactive) | 
7 | Cc1ccc(-c2nnc3c4ccccc4c(C)nn23)cc1NC(=O)c1cccc(Br)c1 | 0% (inactive) | 
8 | CCOC(=O)C1=C(NC(=S)NC(=O)c2ccccc2)c2ccccc2CC1(C)C |  | 22.4 µM (active)
9 | COc1cccc(NC(=O)c2csnn2)c1 | -18.6% (inactive) | 
10 | Cc1nc(C)c(C(=O)N2CCCC(C(=O)NCc3ccccc3)CCNC(=O)CC2)s1 (configuration not stated) | -1.73% (inactive) | 
11 | COC(=O)CN1C(=O)C(O)=C(C(C)=O)C1c1ccc([N+](=O)[O-])cc1 (configuration not stated) | -12.7% (inactive) | 
12 | Cc1nn(CCc2nc(-c3ccccc3F)cs2)c2[nH]c(=O)cc(C(F)(F)F)c12 |  | 7.08 µM (active)
13 | CCCOc1c(OC)cccc1C1CC(=O)Nc2c1c(C)nn2-c1ccc(OC)nn1 (configuration not stated) | -23.2% (inactive) | 
14 | C=CCOc1cccc(C2C(C(=O)c3ccc(C)o3)=C(O)C(=O)N2c2nnc(C)s2)c1 (configuration not stated) |  | 39.8 µM (active)
15 | COc1ccc(-c2nn(-c3ccccc3)cc2C(=O)NCC(C(C)C)N2CCOCC2)cc1 (configuration not stated) | 0% (inactive) | 
16 | CC(=O)Oc1cccc(N2C(=O)CC(Nc3ccc(N4CCOCC4)cc3)C2=O)c1 (configuration not stated) |  | 35.5 µM (active)
17 | Cc1ccc(S(=O)(=O)N2CCOCC2)cc1NC(=O)c1ccncc1 | 5.28% (inactive) | 
18 | Cc1ccc(C(NC(=O)Cc2cccs2)C(=O)Nc2ccc3c(c2)OCO3)cc1 (configuration not stated) | -0.457% (inactive) | 
19 | CC(C)Nc1nc(N(c2ccccc2)c2ccccc2)nc(-n2ccnc2)n1 | 51.5% (inactive) | 
20 | CC(C)(C)NC(=O)C(=O)NN=C1CCCCCCC1 | 244% (inactive) | 
21 | COc1ccccc1-c1cnc(Nc2ccncc2)c2c1CCO2 | 13.2% [at 176 µM] (inactive) | 
22 | Cc1cnc(CNc2cc(-c3c(C)noc3C)ncn2)cn1 | -20.8% (inactive) | 
23 | N#Cc1ccc(CN2C[C@@H]3C[C@H]2C(=O)Nc2ccccc2O3)cc1 | 11.6% [at 176 µM] (inactive) | 
24 | Cc1ccccc1N1CCCN(Cc2ccccc2OCCO)CC1 | 29.5% (inactive) | 
25 | NC(=O)c1cccc(NC(=O)c2cccc3cccnc23)c1 | -20.1% (inactive) | 
26 | CO/N=C(/C(=O)N[C@@H]1C(=O)N2C(C(=O)O)=C(Cn3nnc(C)n3)CS[C@H]12)c1csc(N)n1 | -8.52% [at 22.9 µM] (inactive) | 

Row | Compound | activity change, negative = inhibition | Potency
27 | CCCCc1c(C)nc2c(C)cccc2c1SCC(=O)O | 80.1% (inactive) | 
28 | CCN(CC)c1nc2ccccc2nc1C(=O)Nc1cc(OC)ccc1OC | 2.3% (inactive) | 
29 | OCCCNC(=S)Nc1ccccc1F | 0.703% (inactive) | 
30 | COC(=O)CC(NC(=O)c1ccc2c(c1)OCCO2)c1ccc(F)cc1 (configuration not stated) | -18.7% (inactive) | 
31 | COc1ccccc1C(=O)N1CCc2c(nc3cc(-c4ccccc4Cl)[nH]n3c2=O)C1 | -1.72% (inactive) | 
32 | O=C(Nc1cc(F)ccc1F)c1cc(C2CC2)nn1-c1ccccc1 | 28.5% (inactive) | 
33 | O=C(NN=CC=Cc1ccccc1)C(O)C(O)C(=O)NN=CC=Cc1ccccc1 (configuration not stated) | -0.942% (inactive) | 
34 | O=C(COC(=O)c1cc2ccccc2cc1O)Nc1ccc(Cl)cc1C(F)(F)F | 6.37% (inactive) | 
35 | O=C(NCCc1cccnc1)c1cccc(Cl)c1Cl | 5.55% (inactive) | 
36 | C/C(=N\NC(=S)NC1CCCCC1)c1ccc(C)o1 |  | 5.01 µM (active)
37 | O=C(CN1c2ccccc2S(=O)(=O)c2ccccc21)Nc1cccc(C(F)(F)F)c1 | -26.5% (inactive) | 
38 | O=C(Nc1ccc2c(c1)OCCO2)C(=O)c1c[nH]c2cc(F)ccc12 | -16.1% (inactive) | 
39 | Cn1c(=O)n(C)c2cc(SCc3ccco3)c(NC(=O)c3ccc(C(C)(C)C)cc3)cc21 |  | 8.91 µM (active)
40 | COc1ccccc1CNC(=O)c1ncoc1-c1cccc(C)c1 | 3.56% (inactive) | 
41 | CCC(Oc1ccc(Br)cc1)C(=O)O (configuration not stated) | -20.7% (inactive) | 
42 | COc1cccc(NC(=O)c2ccc3c(c2)NC(C)(COc2ccccc2)CO3)c1 (configuration not stated) | -2.36% [at 176 µM] (inactive) | 
43 | N#Cc1nc(-c2ccc(S(=O)(=O)N3CCOCC3)cc2)oc1NCCN1CCOCC1 | 1.66% (inactive) | 
44 | CCOc1c(Br)cc(/C=C/C(=O)c2ccc(OC)c(OC)c2)cc1OC | -4.63% (inactive) | 
45 | CCc1c(C)sc(NC(=O)C2c3ccccc3Oc3ccccc32)c1C(=O)OC(C)C | 0% (inactive) | 
46 | O=C(CSc1nncn1-c1ccccc1F)Nc1ccccc1C(=O)Nc1ccccc1 | 14% (inactive) | 
47 | COc1cc(Nc2nc3ccccc3nc2NS(=O)(=O)c2ccc(C)cc2)cc(OC)c1 | -0.377% (inactive) | 
48 | O=S1(=O)CC/C(=N\Nc2ccc(F)cc2)c2ccsc21 |  | 31.6 µM (active)
49 | O=C(Cn1c(=O)n(CCc2ccccc2)c(=O)c2sccc21)c1ccc(Cl)cc1 |  | 22.4 µM (active)
50 | COCC1CN(Cc2cn(C)c3ccc(OC)cc23)CC12CCNCC2 (configuration not stated) | 19% (inactive) | 
51 | O=C(NCc1coc(-c2cccs2)n1)C1CCCN(C(=O)c2ccc(F)cc2)C1 (configuration not stated) | -2.26% (inactive) | 
52 | CCn1nc(C)c(CNC(=O)Nc2cc(Cl)ccc2OC)c1C | 23.7% (inactive) | 

Row | Compound | activity change, negative = inhibition | Potency
53 | O=C(Nc1ccc(Cl)cc1)c1csc(C(O)c2cccc(C(F)(F)F)c2)n1 (configuration not stated) |  | 22.4 µM (active)
54 | CN1CCN(C(=O)c2cccc(C(F)(F)F)c2)CC1 | -6.7% (inactive) | 
55 | Cc1ccccc1N/N=C/c1ccc(N2CCOCC2)cc1 |  | 7.08 µM (active)
56 | CCOc1ccc(C(=O)N(CCN(C)C)CC(=O)OC(C)(C)C)cc1 | -10.9% (inactive) | 
57 | CC(C)(C)c1ccc(C(=O)NN=C2CCCCC2)cc1 | 48.6% (inactive) | 
58 | C/C(=N\NC(=O)C1CC1)C(C)C | 31.5% (inactive) | 
59 | Cc1[nH]n(C(N)=S)c(=O)c1N=Nc1ccc(Cl)cc1Cl | -80.5% (inactive) | 
60 | CNC(=O)c1cccc(NC(=O)c2cc(C3CC3)nc3ccccc23)c1 |  | 39.8 µM (active)
61 | COc1ccccc1-c1cc(NCc2cccs2)ncn1 | -0.248% (inactive) | 
62 | COc1ccccc1N1CCN(C(=O)CSc2nccn3nc(-c4ccccc4)cc23)CC1 | 9.23% (inactive) | 
63 | CCCCn1nc(C(=O)Nc2cc(Cl)ccc2C)c2ccccc2c1=O | 3.35% (inactive) | 
64 | O=C(COC(=O)c1cnccn1)Nc1cccc2ccccc12 | -1.25% (inactive) | 
65 | CCC1CCCCN1C(=O)Cn1c(=O)n(CCCCCC(=O)NCc2ccccc2)c(=O)c2sccc21 (configuration not stated) | -3.5% (inactive) | 
66 | O=C1c2c(nc(COc3ccccc3)n2Cc2ccccc2)NCCN1Cc1cccc(Cl)c1 | 46.7% (inactive) | 
67 | Cc1ccc2nc(N3C(=O)C(O)=C(C(=O)c4ccco4)C3c3cccc(O)c3)sc2c1 (configuration not stated) |  | 25.1 µM (active)
68 | O=C(Nc1ccc(Cl)cc1)c1csc([C@@H]2O[C@H](CO)[C@H](O)[C@H](O)[C@H]2O)n1 | -6.1% (inactive) | 
69 | O=CN1CCN(C(=O)CCC(=O)O)CC1 | 1.54% (inactive) | 
70 | O=C(NCc1ccccn1)C1CCN(C(=O)c2ccc(C(F)(F)F)cc2)CC1 | -3.02% (inactive) | 
71 | COc1nc(NCc2ccc(Cl)cc2)nc(OC)n1 | 0% (inactive) | 
72 | CC1(c2ccccc2)N(Cc2ccc(O)cc2)C(=O)OC12CCN(Cc1ccc(C#N)cc1)CC2 (configuration not stated) | -0.847% (inactive) | 
73 | O=C(NCc1ccc(Cl)c(Cl)c1)C1CCN(c2ncnc3nc[nH]c23)CC1 | -1.44% (inactive) | 
74 | Oc1c(Br)cc(/C=N/NC(=S)NCC2CCCO2)cc1Br (configuration not stated) | 6.06% (inactive) | 
75 | CCCCCn1nc(C(=O)Nc2ccccc2OCC)c2ccccc2c1=O | 37.9% (inactive) | 
76 | Clc1ccc(-c2nc(-c3ccc(Br)o3)no2)cc1 | 14.2% (inactive) | 
77 | O=C(c1ccc(F)cc1)N1CCCC(c2nn(-c3cccc(Cl)c3)c(=O)[nH]2)C1 (configuration not stated) | 5.72% (inactive) | 
78 | O=C(O)COc1ccc(-c2nccc3c2C(=O)N(Cc2c[nH]c4ccccc24)CC(COc2ccc(F)c(F)c2)O3)cc1 (configuration not stated) | 6.07% (inactive) | 

Row | Compound | activity change, negative = inhibition | Potency
79 | S=C(NCCC1=CCCCC1)Nc1ccccc1 | -11.4% (inactive) | 
80 | CCOC(=O)C[C@H]1c2ccc(C(F)(F)F)cc2S(=O)(=O)N1c1ccccc1 | -16.8% (inactive) | 
81 | CCOc1ccc(C(=O)N2c3ccccc3NC(=O)C2CC(=O)Nc2cccc(C(F)(F)F)c2)cc1 (configuration not stated) | -13.4% (inactive) | 
82 | COc1ccc(Cc2nnc(SCc3nc4ccccc4c(=O)[nH]3)n2CC(C)C)cc1 | 5.98% (inactive) | 
83 | CC1(C)CC(=O)C2=C(C1)OC1=C(C(=O)CC(C)(C)C1)C2c1ccc(-c2ccc3c(c2)COC3=O)o1 | -18.4% (inactive) | 
84 | O=C(c1n[nH]c2c1CCCC2)N1CCC2(CC1)NC(=O)N(c1ccc(F)cc1)N2 |  | 1.41 µM (active)
85 | COc1ccc(-c2noc([C@@H](C)NCc3ccc(F)cc3)c2C(=O)O)cc1 | -18.2% [at 176 µM] (inactive) | 
86 | N#CCCc1c(O)ccc2ccccc12 | -2.74% (inactive) | 
87 | Cc1nn(-c2ccc(C(C)C)cc2)c(C)c1[C@@H]1C=C[C@@H](NC(=S)NCC(C)C)C1 |  | 56.2 µM (active)
88 | O=C(O)c1ccc(S(=O)(=O)Nc2cc(F)ccc2OCC(F)(F)F)cc1 | -0.0528% (inactive) | 
89 | COc1cccc(CC(=O)N2CCC3(CC2)N=C(c2ccc(Cl)cc2)NO3)c1 | -1.12% (inactive) | 
90 | CCN(CC)c1ccc(NC(=O)CSc2ncnc3ccccc23)cc1 | -15.3% (inactive) | 
91 | O=C(NCc1ccccc1)c1cccc(NC(=O)C2CCCCC2)c1 | -2.41% (inactive) | 
92 | CCOC(=O)c1cccc(NC(=O)c2cc(S(=O)(=O)N3CCCC(C)C3)cn2C)c1 (configuration not stated) | -5.94% (inactive) | 
93 | CC(C)C(=O)NC(NC(=S)Nc1ccccc1)C(Cl)(Cl)Cl (configuration not stated) | -14.2% (inactive) | 
94 | Cc1nn(Cc2cccc(F)c2)c(C)c1NS(=O)(=O)c1c(C)nn(C)c1C | -45.1% (inactive) | 
95 | CCOc1ccccc1OCCN | -30.9% (inactive) | 
96 | Cc1ccc(CSc2nc(-c3ccccc3)c(C#N)c(=O)[nH]2)cc1 |  | 39.8 µM (active)
97 | CCN(CC(=O)NC(=O)NCC(C)C)C1CC1 | 19.4% (inactive) | 
98 | Nc1nonc1C(=O)N1CCN(C(=O)Nc2ccccc2)CC1 | 11.1% (inactive) | 
99 | CN(CC(=O)Nc1ccc(N2CCOCC2)cc1)CC(=O)Nc1ccccc1[N+](=O)[O-] | 1.25% (inactive) | 
100 | Cc1ccc(C)c(NC(=S)NNC(=S)Nc2ccc(C(C)C)cc2)c1 |  | 35.5 µM (active)
101 | Cc1ccc(C)c(C(C)NC(=S)NCc2ccc(Cl)cc2)c1 (configuration not stated) |  | 31.6 µM (active)
102 | Cc1scc(C(=O)NNC(=S)NCC(C)C)c1C | -23.5% (inactive) | 

From PubChem BioAssay AID1671190 (National Center for Advancing Translational Sciences (NCATS), 2021)
